# Test results: PMC11006913
# Substitutions are numbered along the chain they refer to.
# How the values were obtained:
# Assay in all cases: PBM; 200 nM protein, PBS
# Settings in all cases: dsDNA, one strand shown
# [1] = target: T1, SIX6 (Homo sapiens, UniProt O95475 114-200, L167I)
# T1 sequence: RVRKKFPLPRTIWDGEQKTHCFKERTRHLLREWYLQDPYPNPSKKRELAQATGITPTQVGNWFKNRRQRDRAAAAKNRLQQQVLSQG
# [2] = target: T2, SIX6 (Homo sapiens, UniProt O95475 114-200, L143V)
# T2 sequence: T1 sequence with L30V, I54L
# [3] = target: T3, SIX6 (Homo sapiens, UniProt O95475 114-200, H141N)
# T3 sequence: T1 sequence with H28N, I54L
# [4] = target: T4, SIX6 (Homo sapiens, UniProt O95475 114-200, T165P)
# T4 sequence: T1 sequence with T52P, I54L
# [5] = target: T5, SIX6 (Homo sapiens, UniProt O95475 114-200, L167M)
# T5 sequence: T1 sequence with I54M
# [6] = target: T6, SIX6 (Homo sapiens, UniProt O95475 114-200, L143M)
# T6 sequence: T1 sequence with L30M, I54L
# [7] = target: T7, SIX6 (Homo sapiens, UniProt O95475 114-200, L143I)
# T7 sequence: T1 sequence with L30I, I54L
# [8] = target: T8, SIX6 (Homo sapiens, UniProt O95475 114-200, T165G)
# T8 sequence: T1 sequence with T52G, I54L
# [9] = target: T9, SIX6 (Homo sapiens, UniProt O95475 114-200, T139Q)
# T9 sequence: T1 sequence with T26Q, I54L
# [10] = target: T10, SIX6 (Homo sapiens, UniProt O95475 114-200, T165A)
# T10 sequence: T1 sequence with T52A, I54L
# [11] = target: T11, NKX2-6 (Homo sapiens, UniProt A6NCS4 118-204)
# T11 sequence: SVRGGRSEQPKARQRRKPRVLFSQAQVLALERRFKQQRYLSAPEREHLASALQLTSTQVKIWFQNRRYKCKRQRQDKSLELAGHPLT
# [12] = target: T12, SIX6 (Homo sapiens, UniProt O95475 114-200, L167V)
# T12 sequence: T1 sequence with I54V
# [13] = target: T13, SIX6 (Homo sapiens, UniProt O95475 114-200)
# T13 sequence: T1 sequence with I54L
# [14] = target: T14, SIX6 (Homo sapiens, UniProt O95475 114-200, T165I)
# T14 sequence: T1 sequence with T52I, I54L
# [15] = target: T15, NKX2-6 (Homo sapiens, UniProt A6NCS4 118-204, F151L)
# T15 sequence: T11 sequence with F34L
Sequence,binding signal [1],binding signal [2],binding signal [3],binding signal [4],binding signal [5],binding signal [6],binding signal [7],binding signal [8],binding signal [9],binding signal [10],binding signal [11],binding signal [12],binding signal [13],binding signal [14],binding signal [15]
AGCTCCGC,"9.05 upbm affinity estimate (log intensity, higher = more binding, comparable within an allelic series)","8.96 upbm affinity estimate (log intensity, higher = more binding, comparable within an allelic series)","8.98 upbm affinity estimate (log intensity, higher = more binding, comparable within an allelic series)","8.97 upbm affinity estimate (log intensity, higher = more binding, comparable within an allelic series)","8.95 upbm affinity estimate (log intensity, higher = more binding, comparable within an allelic series)","9.08 upbm affinity estimate (log intensity, higher = more binding, comparable within an allelic series)","9.04 upbm affinity estimate (log intensity, higher = more binding, comparable within an allelic series)","9.04 upbm affinity estimate (log intensity, higher = more binding, comparable within an allelic series)","8.99 upbm affinity estimate (log intensity, higher = more binding, comparable within an allelic series)","8.94 upbm affinity estimate (log intensity, higher = more binding, comparable within an allelic series)","9.07 upbm affinity estimate (log intensity, higher = more binding, comparable within an allelic series)","9.1 upbm affinity estimate (log intensity, higher = more binding, comparable within an allelic series)","8.9 upbm affinity estimate (log intensity, higher = more binding, comparable within an allelic series)","9.01 upbm affinity estimate (log intensity, higher = more binding, comparable within an allelic series)","9.27 upbm affinity estimate (log intensity, higher = more binding, comparable within an allelic series)"
AGGTGGGC,"8.98 upbm affinity estimate (log intensity, higher = more binding, comparable within an allelic series)","8.85 upbm affinity estimate (log intensity, higher = more binding, comparable within an allelic series)","8.88 upbm affinity estimate (log intensity, higher = more binding, comparable within an allelic series)","8.89 upbm affinity estimate (log intensity, higher = more binding, comparable within an allelic series)","8.86 upbm affinity estimate (log intensity, higher = more binding, comparable within an allelic series)","8.93 upbm affinity estimate (log intensity, higher = more binding, comparable within an allelic series)","8.92 upbm affinity estimate (log intensity, higher = more binding, comparable within an allelic series)","8.98 upbm affinity estimate (log intensity, higher = more binding, comparable within an allelic series)","9.06 upbm affinity estimate (log intensity, higher = more binding, comparable within an allelic series)","8.91 upbm affinity estimate (log intensity, higher = more binding, comparable within an allelic series)",,"8.91 upbm affinity estimate (log intensity, higher = more binding, comparable within an allelic series)","8.91 upbm affinity estimate (log intensity, higher = more binding, comparable within an allelic series)","8.94 upbm affinity estimate (log intensity, higher = more binding, comparable within an allelic series)",
ATATCACA,"11.3 upbm affinity estimate (log intensity, higher = more binding, comparable within an allelic series)","10.3 upbm affinity estimate (log intensity, higher = more binding, comparable within an allelic series)","11.3 upbm affinity estimate (log intensity, higher = more binding, comparable within an allelic series)","9.9 upbm affinity estimate (log intensity, higher = more binding, comparable within an allelic series)","10.7 upbm affinity estimate (log intensity, higher = more binding, comparable within an allelic series)","11 upbm affinity estimate (log intensity, higher = more binding, comparable within an allelic series)","10.4 upbm affinity estimate (log intensity, higher = more binding, comparable within an allelic series)","11.3 upbm affinity estimate (log intensity, higher = more binding, comparable within an allelic series)","11.1 upbm affinity estimate (log intensity, higher = more binding, comparable within an allelic series)","11.2 upbm affinity estimate (log intensity, higher = more binding, comparable within an allelic series)",,"11.1 upbm affinity estimate (log intensity, higher = more binding, comparable within an allelic series)","11 upbm affinity estimate (log intensity, higher = more binding, comparable within an allelic series)","11 upbm affinity estimate (log intensity, higher = more binding, comparable within an allelic series)",
ATGATACG,"11.2 upbm affinity estimate (log intensity, higher = more binding, comparable within an allelic series)","10.3 upbm affinity estimate (log intensity, higher = more binding, comparable within an allelic series)","11.2 upbm affinity estimate (log intensity, higher = more binding, comparable within an allelic series)","9.78 upbm affinity estimate (log intensity, higher = more binding, comparable within an allelic series)","10.6 upbm affinity estimate (log intensity, higher = more binding, comparable within an allelic series)","11 upbm affinity estimate (log intensity, higher = more binding, comparable within an allelic series)","10.4 upbm affinity estimate (log intensity, higher = more binding, comparable within an allelic series)","11.3 upbm affinity estimate (log intensity, higher = more binding, comparable within an allelic series)","11.2 upbm affinity estimate (log intensity, higher = more binding, comparable within an allelic series)","11.1 upbm affinity estimate (log intensity, higher = more binding, comparable within an allelic series)",,"11 upbm affinity estimate (log intensity, higher = more binding, comparable within an allelic series)","11 upbm affinity estimate (log intensity, higher = more binding, comparable within an allelic series)","10.9 upbm affinity estimate (log intensity, higher = more binding, comparable within an allelic series)",
GCGCTGCC,"8.75 upbm affinity estimate (log intensity, higher = more binding, comparable within an allelic series)","8.74 upbm affinity estimate (log intensity, higher = more binding, comparable within an allelic series)","8.81 upbm affinity estimate (log intensity, higher = more binding, comparable within an allelic series)","8.85 upbm affinity estimate (log intensity, higher = more binding, comparable within an allelic series)","8.8 upbm affinity estimate (log intensity, higher = more binding, comparable within an allelic series)","8.76 upbm affinity estimate (log intensity, higher = more binding, comparable within an allelic series)","8.77 upbm affinity estimate (log intensity, higher = more binding, comparable within an allelic series)","8.82 upbm affinity estimate (log intensity, higher = more binding, comparable within an allelic series)","8.75 upbm affinity estimate (log intensity, higher = more binding, comparable within an allelic series)","8.8 upbm affinity estimate (log intensity, higher = more binding, comparable within an allelic series)",,"8.69 upbm affinity estimate (log intensity, higher = more binding, comparable within an allelic series)","8.71 upbm affinity estimate (log intensity, higher = more binding, comparable within an allelic series)","8.78 upbm affinity estimate (log intensity, higher = more binding, comparable within an allelic series)",
TAGTATCA,"11.3 upbm affinity estimate (log intensity, higher = more binding, comparable within an allelic series)","10.6 upbm affinity estimate (log intensity, higher = more binding, comparable within an allelic series)","11.1 upbm affinity estimate (log intensity, higher = more binding, comparable within an allelic series)","10 upbm affinity estimate (log intensity, higher = more binding, comparable within an allelic series)","10.8 upbm affinity estimate (log intensity, higher = more binding, comparable within an allelic series)","11 upbm affinity estimate (log intensity, higher = more binding, comparable within an allelic series)","10.4 upbm affinity estimate (log intensity, higher = more binding, comparable within an allelic series)","11.3 upbm affinity estimate (log intensity, higher = more binding, comparable within an allelic series)","11.3 upbm affinity estimate (log intensity, higher = more binding, comparable within an allelic series)","11.2 upbm affinity estimate (log intensity, higher = more binding, comparable within an allelic series)",,"11.1 upbm affinity estimate (log intensity, higher = more binding, comparable within an allelic series)","11 upbm affinity estimate (log intensity, higher = more binding, comparable within an allelic series)","11 upbm affinity estimate (log intensity, higher = more binding, comparable within an allelic series)",
